From PubChem BioAssay
A selection: hits, their analogues and other compounds. The true share with any hit is near 18%.
VDR inh – vitamin D3 receptor (human) inhibition. P11473. Potency, µM, for inactives: max response, negative = inhibition, actives largely listed as inhibitors. 0.93% of 400,000 active. VDR-SRC2-3 peptide fluorescence polarization, 2 h. AID 504847
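Signal is fluorescence polarization, reporting how far test compounds block the interaction of VDR with the SRC2-3 coregulator peptide after a 2 h room-temperature incubation.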
TDP1 inh – inhibitors of human tyrosyl-DNA phosphodiesterase TDP1. Q9NUW8. recombinant TDP1, AlphaScreen DNA substrate cleavage. Potency, µM (series often up to 130 µM), for the others: at the highest dose activity change, negative = inhibition, usual class: inhibitors. 0.28% of 350,000 active. AID 485290; also: nearly all actives have a fitted effect of over 40% in size
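Tdp1 1 nM final; 15 min RT w/ cpd; substrate 15 nM, 5 min; beads 10 ug/ml, 10 min; AlphaScreen read. Neg ctrl: no enzyme.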
PLK1 PBD inh – inhibitors of human PLK1 polo-box domain binding; Plk1 PBD binding of FITC phosphopeptide, fluorescence polarization; Potency, µM, without a hit: max response, negative = inhibition, hits mostly inhibitors; 2.8% of 360,000 active; also: series mostly up to about 57 µM; nearly all actives have a fitted effect of over 65% in size
TDP1 cell CPT – DT40-hTDP1 cell growth loss with CPT. chicken DT40 Tdp1-/-;hTDP1 cells + 20 nM CPT, ATP luminescence, 48 h. Potency, µM (highest dose often 46.2 µM), for the others: at the top dose activity change, negative = growth inhibition, actives largely listed as inhibitors. 12% of 420,000 active; also: nearly all actives have a fitted effect of over 55% in size
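Chicken DT40 Tdp1-/- cells stably complemented with human TDP1 were seeded at 400 cells/well in medium containing 20 nM camptothecin, exposed to pin-transferred compounds, and grown at 37 °C for at least 48 hr. Viability was read as ATP luminescence.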
GCN5L2 inh – GCN5L2 (KAT2A) acetyltransferase inhibition. GCN5L2 HAT assay, ThioGlo1 CoA-SH fluorescence. 0.21% of 390,000 active. AID 504327. Potency, µM (doses to about 58.9 µM), without a hit: top-dose activity change, negative = inhibition, usual class: inhibitors
Target sequence (Q92830 whole entry, looked up): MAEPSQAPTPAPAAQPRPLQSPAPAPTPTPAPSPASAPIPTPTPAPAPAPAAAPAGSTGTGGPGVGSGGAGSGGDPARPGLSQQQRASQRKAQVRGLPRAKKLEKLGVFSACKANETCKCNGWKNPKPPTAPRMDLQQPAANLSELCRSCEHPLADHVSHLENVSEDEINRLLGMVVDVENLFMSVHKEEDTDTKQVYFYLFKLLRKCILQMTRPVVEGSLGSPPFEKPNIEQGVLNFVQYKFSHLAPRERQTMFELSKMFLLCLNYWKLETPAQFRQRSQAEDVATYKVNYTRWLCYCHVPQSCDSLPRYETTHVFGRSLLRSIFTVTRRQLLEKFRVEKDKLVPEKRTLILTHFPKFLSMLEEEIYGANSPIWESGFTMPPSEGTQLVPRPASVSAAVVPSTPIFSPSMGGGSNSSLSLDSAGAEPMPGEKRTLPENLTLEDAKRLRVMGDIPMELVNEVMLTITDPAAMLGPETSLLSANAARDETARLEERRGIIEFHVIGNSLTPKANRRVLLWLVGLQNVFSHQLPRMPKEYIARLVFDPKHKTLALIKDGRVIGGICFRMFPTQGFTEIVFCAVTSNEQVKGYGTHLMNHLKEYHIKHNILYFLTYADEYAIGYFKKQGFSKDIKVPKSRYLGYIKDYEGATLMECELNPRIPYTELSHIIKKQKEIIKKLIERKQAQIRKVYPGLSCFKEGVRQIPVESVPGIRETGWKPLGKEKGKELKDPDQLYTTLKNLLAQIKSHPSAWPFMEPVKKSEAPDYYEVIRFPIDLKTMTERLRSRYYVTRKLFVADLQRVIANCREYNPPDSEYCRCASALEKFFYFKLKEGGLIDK
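qHTS, 1536-well. 20nM enzyme, pH 7.5 HEPES/EDTA/Tween-20 buffer; 15 min compound preinc., RT. Start: 75uM H3(1-25), 70uM AcCoA, 50uM ThioGlo1. Read Ex340/Em540 at t=0 (autofluorescence flag) and t=20 min.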
TDP1 cell noCPT – qHTS for Inhibitors of human tyrosyl-DNA phosphodiesterase 1 (TDP1): qHTS in cells in absence of CPT. AID 686978, 2013. DT40 Tdp1-/- hTDP1 cells, no CPT, ATP luminescence, 48 h. 15% of 420,000 active. Potency, µM (top dose mostly 46.2 µM), inactives show top-dose activity change, negative = growth inhibition, actives largely listed as inhibitors; also: nearly all actives have a fitted effect of over 55% in size
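Seeded 400 DT40-hTDP1 cells/well (vehicle DMSO, no 20 nM CPT); pinned compounds; ≥48 hr at 37 °C; CellTiter-Glo luminescence as viability measure.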
The depositor's hits bear a star; ? = inconclusive; . = no result shown; [ ] = remark or other dose. Calls follow the shape of the dose curve; as a rule, active = well fitted curve in the direction sought with a large enough effect; inconclusive = small, poorly fitted or top-dose-only effect, or another doubt; inactive = no such curve, though single readings can be large; an effect the other way counts as inactive or inconclusive. % is scaled to controls: 0 for no effect and ±100 for the full control effect; potency is read from the fitted curve at half-maximal effect.

SMILES | VDR inh | TDP1 inh | PLK1 PBD inh | TDP1 cell CPT | GCN5L2 inh | TDP1 cell noCPT
O=C(COc1ccc2ccccc2c1)NNC(=O)c1cnccn1 | -7% | -8% | 2% | 23µM* | -6% | 23µM*
Cc1ccsc1/C=C/c1ccc2cccc(O)c2n1 | 6% | 10% | -5% | ? | -10% | 23µM*
Cc1ccc(C)n1-c1ccc(N2CCOCC2)cc1 | -7% | 11% | -8% | ? | -3% | ?
CCOC(=O)c1c(NC(=O)C(C)S(=O)(=O)c2cn(CC)c3ccccc23)sc2c1CCCC2 (centres undefined) | 10% | 3% | -7% | ? | -9% | 6.5µM*
COc1cccc(-c2noc(-c3cc4ccccc4oc3=O)n2)c1OC | 1% | 3% | . | -8% | -11% | -15%
C/C(=N/OC(=O)c1ccc(C)cc1)c1ccc(N2C(=O)C3CCCCC3C2=O)cc1 (centres undefined) | ? | 7% | 30µM* | ? | -1% | 16µM*
N#CC(C#N)=c1ccc2c(c1)NC1(CCCCC1)N=2 | ? | 10% | -8% | 12µM* | -3% | 10µM*
COC(=O)c1ccccc1NC(=O)CSc1n[nH]c(-c2cccnc2)n1 | -16% | 1% | 21µM* | ? | 0% | -1%
Cc1nc(CC(=O)N2CCC(n3c(C4CCC4)nc4cccnc43)CC2)cs1 | . | . | . | 16%[9.04 µM] | . | -4%
CCOC(=O)NCc1ccc(S(=O)(=O)Nc2c(C)cccc2C)cc1 | -2% | 0% | -1% | -21% | -10% | ?
O=C(NC(=S)Nc1ccccc1N1CCCCC1)c1ccc(F)cc1Cl | -9% | 4% | 4% | ? | -5% | ?
O=C(N/N=C/c1cccc([N+](=O)[O-])c1)c1cc2ccccc2o1 | -29% | -10% | -24% | ? | -4% | 23µM*
COc1cccc(C(=O)Nc2sc3c(c2C#N)CCN(C(C)=O)C3)c1 | 79µM* | 0% | 24µM* | 2.1µM* | -20% | 1.5µM*
N#Cc1c(-c2ccccc2)no[n+]1[O-] | . | 10%[56.1 µM] | . | . | . | .
OCCN1CCN(c2nc(-c3ccccc3)nc3c2oc2ccccc23)CC1 | -10% | 1% | -12% | ? | -7% | 16µM*
CO[C@H]1[C@H](NC(=O)c2ccsc2)c2ccccc2C12CCN(Cc1cccn1-c1ccccn1)CC2 | . | . | . | 10%[9.04 µM] | . | -26%
COc1cccc2sc(N(Cc3cccnc3)C(=O)COc3ccccc3)nc12 | -10% | 5% | . | -19% | -1% | -15%
CCC(=O)N1CCCc2cc(S(=O)(=O)N3CCC(C(=O)NC4CCC(C)CC4)CC3)ccc21 (centres undefined) | -10% | 8% | . | ? | -1% | ?
CC1CC(C)(C)Nc2ccc(N=O)cc21 (centres undefined) | -28% | -13% | -8% | 2.3µM* | -10% | 1.8µM*
Cc1cc(=O)c2c(O)c3c(O)cc(O)c4c5c(O)cc(O)c6c(O)c7c(=O)cc(C)c8c1c2c(c34)c(c65)c78 | ? | 21% | . | 16µM* | 18µM* | 8.2µM*
COc1cc(N2CCCC2)c(OC)cc1C=O | 10% | 6% | -12% | ? | -11% | ?
Nc1ccc(N2CCN(C(=O)c3cccs3)CC2)cc1 | ? | 8% | 1% | ? | -4% | 15µM*
CCCCCn1c(N2CCC(Cc3ccccc3)CC2)nc2c1c(=O)[nH]c(=O)n2C | -16% | . | -3% | 7.3µM* | . | ?
Cn1c(=O)oc2cc(S(=O)(=O)Nc3ccccc3)ccc21 | -12% | 0% | 21µM* | ? | 1% | ?
CCOC(=O)Cc1c(C)nc2c(-c3ccccc3)c[nH]n2c1=O | -7% | 5% | -21% | 18µM* | -30% | 2.3µM*
SMILES | VDR inh | TDP1 inh | PLK1 PBD inh | TDP1 cell CPT | GCN5L2 inh | TDP1 cell noCPT
CCC1Sc2ccc(S(=O)(=O)CCC(=O)Nc3ccc(NC(C)=O)cc3)cc2NC1=O (centres undefined) | 5% | -10% | -19% | -10% | -5% | 18%
COc1ccc(N2CCN(C(=O)c3ccc(OCc4c(C)noc4C)c(OC)c3)CC2)cc1 | 20% | 2% | -12% | ? | -11% | -21%
C/C(=N/Nc1nc(-c2ccccc2F)nc2ccccc12)c1ccccc1O | -11% | 8% | 5% | 7.3µM* | -9% | 9.2µM*
CCOc1ccccc1NC(=O)Cc1coc2ccc(C)cc12 | 24% | -3% | 5% | ? | -1% | 16µM*
CNC(=S)N1CCN(CCNC2=CC(=O)CC(C)(C)C2)CC1 | 1% | -3% | -9% | 5% | -5% | 14%
COc1ccc(C(=O)NC(=S)NNC(=O)COc2ccccc2)cc1 | -16% | 8% | ? | 15µM* | 1% | ?
O=C(CSC1=NCCN1)NC12CC3CC(CC(C3)C1)C2 | -10% | 2% | -11% | 26µM* | 1% | 15µM*
O=C(c1ccncc1)N1CCC[C@@]2(CCN(Cc3cc(C(F)(F)F)cc(C(F)(F)F)c3)C2)C1 | -25% | . | . | -24% | -9% | ?
Cc1cc(NC(=O)CSc2nc(-c3ccco3)cc(C(F)(F)F)n2)no1 | -5% | 4%[56.1 µM] | -5% | 0.58µM* | -5% | 0.73µM*
CCOc1ccc(-c2cccc(NS(=O)(=O)c3cccc([N+](=O)[O-])c3)c2)nn1 | . | . | 3% | -27% | . | ?
CCOC(=O)C1CCCN(C(=O)c2cc(Nc3ccc(OC)cc3OC)nc3ccccc23)C1 (centres undefined) | -1% | 10% | 1% | 16µM* | -12% | 21µM*
C[C@H](N[C@@H](C)COc1ccccc1)[C@H](O)c1ccc(O)cc1 | 14% | 14%[21 µM] | . | . | -17%[21.4 µM] | .
CC(C)CNCC1OCc2ccccc2CO1 | -13% | . | -15% | -2% | 12% | 10%
O=C(O)COCCN1CCN([C@H](c2ccccc2)c2ccc(Cl)cc2)CC1 | 3% | 3% | -4% | -20% | 1% | 7%
OC(c1ccc(F)cc1)c1ncc(-c2cccc3ccccc23)[nH]1 (centres undefined) | . | . | -4% | ? | . | ?
Cc1ccn2c(c1)nc(=O)c1cc(S(=O)(=O)N3CCC(C)CC3)c(Cl)cc12 | 8% | 5% | . | . | 0% | .
CCNC(=O)CCn1nc(-c2ccc(C)cc2)c2ccccc2c1=O | -3% | . | 30µM* | -22% | 25% | ?
CCN(CC)CCOC(=O)c1cccnc1 | -1% | . | . | 2% | 5% | -8%
Cc1c(CC(=O)NC(C)C)c(=O)oc2cc3c(cc12)CCC(C)(C)O3 | -7% | . | 3% | 21µM* | -7% | ?
